Shown are actives, neighbours in structure and some others; about 2.7% of the full set was active somewhere.
NadD inh: inhibitors of S. aureus NadD, primary screen, biochemical, colorimetric, uHTS; actives 0.78% (n = 360,000); Nicotinate-nucleotide adenylyltransferase NadD (Staphylococcus aureus N315); AID 602399, 2012; purified NadD enzyme, colorimetric absorbance read-out; inhibition, % at 20 µM; in the data active = inhibition above about 26%
aDG glyco act: activators of alpha-DG glycosylation, primary screen, uHTS, Pro5-aDG cells, AlphaScreen | alpha-DG glycosylation AlphaScreen (IIH6); 0% Pro5, 100% B10-LARGE cell signal | activation, % at 10 µM | actives 0.22% (n = 360,000);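 active = activation of at least 8% versus controls, or a plate z-score of at least 8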;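 also: Pro5 are CHO cells carrying HIG-tagged alpha-DG that lacks glycosylation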
MPTP inh: mitochondrial permeability transition pore inhibitors, primary screen, biochemical, isolated mouse mitochondria, absorbance. Ca2+ swelling absorbance, 30 min. actives 1.4% (n = 360,000). inhibition, % at 10 µM;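 active = inhibition of 50% or more, scaled per plate between neutral and stimulator controls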
TAG inh: inhibitors of triacylglycerol accumulation, primary screen, cell-based, uHTS, fluorescence, H9c2 | H9c2 cells, Nile Red lipid (TAG) fluorescence; cells loaded with 200 µM oleic acid | inhibition, % at 12.5 µM | actives 0.66% (n = 230,000) | AID 651582, 2012;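 active = pattern-corrected inhibition of lipid staining of at least 50% with the nuclear-stain viability signal not falling by more than 50%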
Rh123 counter: fluorescence retest of MPTP screen hits in isolated mitochondria, single concentration. AID 624504, 2012. actives 78% (n = 5,000). shares compounds with MPTP inh. inhibition, % at 10 µM. membrane potential, Rhodamine 123 fluorescence; in the data active = inhibition above about 22%
MPTP abs DR: mitochondrial permeability transition pore inhibitors, dose response, biochemical, absorbance, uHTS hits | shares compounds with MPTP inh | isolated mitochondria swelling | IC50, µM | actives 58% (n = 780) | AID 651561, 2012; in the data active = IC50 below about 20 µM
MPTP cs DR: fluorescent counter-screen in isolated mitochondria, dose response, counter-screen for MPTP inhibitor project, biochemical, fluorescence, uHTS hits. shares compounds with MPTP inh. isolated mitochondria counterscreen, fluorescence read-out. IC50, µM. actives 49% (n = 780); in the data active = IC50 below about 80 µM
aDG glyco conf: alpha-DG glycosylation enhancers, retest, confirmation, single concentration, Pro5-aDG cells; IIH6 AlphaLISA; scaled to LARGE-overexpressing B10 cells as 100%; activation, % at 10 µM (by protocol); actives 17% (n = 600); shares compounds with aDG glyco act; AID 651671, 2012;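 active = activation of at least 7% in one or more replicates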;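 also: cells exposed to compound for two days before detection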
H9c2 TAG conf: triacylglycerol accumulation inhibitors, retest, confirmation, cell-based, single concentration, Nile Red fluorescence, H9c2 | shares compounds with TAG inh | H9c2 lipid accumulation; cells loaded with 200 µM oleic acid | inhibition, % at 12.5 µM | actives 71% (n = 990);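 active = mean inhibition across replicates of 40% or more; inactive = mean inhibition below 40%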
Large screens that a line does not name were inactive (follow-up assays come after a bar, where shown).

CCNC(=O)Nc1cc(S(=O)(=O)Nc2ccc(OC)cc2)ccc1N1CCOCC1	aDG glyco act 4.9, MPTP inh 94 | Rh123 counter 93 | aDG glyco conf inactive
O=C(Nc1ccc2c(c1)OCCO2)C1c2ccccc2OCC(=O)N1CC(F)(F)F (configuration not stated)	none (no result: TAG inh)
CN=c1scc(C)n1/N=C/c1cc(Br)c(O)c(Br)c1	none
S=C(NCCC1=CCCCC1)Nc1ccc(Cl)cc1	aDG glyco act 5.9, MPTP inh 91 (no result: TAG inh) | Rh123 counter 90 | aDG glyco conf inactive
Cc1ccccc1Cn1c(C)nc2ccccc21	aDG glyco act 3.3, MPTP inh 101 (no result: TAG inh) | Rh123 counter 89 | aDG glyco conf inactive
CC(=O)OC1C=CCC2C(=O)c3cccc(O)c3C(O)C12 (configuration not stated)	none
COc1ccc(CCNc2ncnc3c2oc2ccccc23)cc1OC	aDG glyco act 7.4, MPTP inh 97 (no result: TAG inh) | Rh123 counter 99 | aDG glyco conf inactive
O=C(Nc1cccc(Cl)c1)Nc1sccc1-c1nc2ccccc2s1	aDG glyco act 4.4, MPTP inh 78 | Rh123 counter 69 | aDG glyco conf inactive
COc1cccc(CNC(=O)Cn2cc([N+](=O)[O-])cn2)c1	none (no result: TAG inh)
CSCC[C@H](NC(=O)N1CCn2c1nc1ccccc12)C(=O)NCc1ccco1	none (no result: TAG inh)
C[C@H]1C=C(C(=O)NCc2nc3ccccc3[nH]2)O[C@@H](OCc2ccc(CO)cc2)C1	none
COc1ccc(CNC(=O)c2cccc3c(-c4cccnc4)coc23)cc1OC	aDG glyco act 8.1, MPTP inh 99 | Rh123 counter 100 | aDG glyco conf inactive
COc1ccc(-c2cn(-c3ccc(C)cc3)c(=O)n2CC(=O)Nc2ccc(OC)cc2OC)cc1	none
Cc1cc(OC(=O)c2c(C)cc(OC(=O)c3c(C)cc(O)cc3O)cc2O)cc(O)c1C(=O)O	aDG glyco act 6.1, MPTP inh 72 (no result: TAG inh) | Rh123 counter 67 | aDG glyco conf inactive
Cc1ccc(S(=O)(=O)N2CCN(C(=O)CN3CCN(c4ccc(O)cc4)CC3)CC2)cc1	none
Brc1ccc2ncnc(NCc3ccccc3)c2c1	aDG glyco act 8.2, MPTP inh 59 | Rh123 counter 88 | aDG glyco conf 3.4
Clc1ccc(C2=C3CCCCn4c(-c5ccccc5)c[n+](c43)C2)cc1	none
Cc1ccc(NC(=O)C(Nc2ccccc2)c2ccccc2)cc1 (configuration not stated)	none (no result: TAG inh)
Cc1ccc(NC(=O)c2cccc(NC(=O)CC3SC(N4CCCCC4)=NC3=O)c2)nc1 (configuration not stated)	none
OC1CC2CCC(C1)N2CCCN1c2ccccc2Sc2ccc(Cl)cc21 (configuration not stated)	MPTP inh 76, TAG inh 104 | Rh123 counter inactive | MPTP abs DR 4 | MPTP cs DR 74 | H9c2 TAG conf 79
COC(=S)Nc1cccc(C(F)(F)F)c1	none
Brc1ccc(CNc2ccc3ncccc3c2)cc1	aDG glyco act 2.8, MPTP inh 92 (no result: TAG inh) | Rh123 counter 86 | aDG glyco conf inactive
O=C(Nc1ccon1)c1cc2c(s1)CCCC2	none (no result: TAG inh)
CCn1c2ccc(F)cc2c2nnc(NN)nc21	none (no result: TAG inh)
COc1ccc(S(=O)(=O)Nc2ccc(CC#N)cc2)cc1	none
O=C(CSc1nnc(Cn2nnc3ccccc32)o1)N(Cc1ccc(Cl)cc1)c1ccccc1	aDG glyco act 6.4, MPTP inh 96 | Rh123 counter 103 | aDG glyco conf inactive

Compound activity (PubChem BioAssay)
